Compound activity from PubChem.
ATXN2 expr inh = ATXN2 expression inhibition; HEK-293 ATXN2-luciferase reporter, luminescence, 24 h; Potency, µM (titrated, usually from 57 µM), most hits filed as inhibitors; actives 0.72% (n = 360,000); AID 1745845; further: nearly all actives have a fitted effect of over 55% in size
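ATXN2-luciferase reporter cells (luciferase flanked by upstream and downstream ATXN2 gene portions) were treated 24 h at 37 °C with compounds at up to 57 uM. SteadyGlo luminescence gave expression; GF-AFC fluorescence gave viability.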
S2 tox = viability counter-screen for ATXN expression inhibitors; S2 cells (HEK-293 line with an ATXN2-luciferase reporter) viability, CellTiter-Fluor protease fluorescence, 24 h; Potency, µM (series often up to 56.7 µM), actives largely listed as cytotoxic; actives 0.49% (n = 400,000); AID 651635; further: nearly all actives have a fitted effect of over 40% in size
A549 tox = kills or reduces viability of A549 cells in Nrf2 counter-screen; A549 ARE-Fluc cells, CellTiter-Fluor viability, 18-24 h; Potency, µM (doses to about 46 µM), actives largely listed as inhibitors; actives 0.16% (n = 390,000); AID 504648
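A549 ARE-Fluc cells in 5% FBS OPTI-MEM, 5000 cells/well, rested 2 h then exposed to compounds in concentration-response for 18-24 h at 37 °C. Viability by CellTiter-Fluor fluorescence (Ex 405/Em 525) after 30 min; luciferase luminescence (BugLite, 15 min, RT) read afterwards.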
Nrf2 ARE act = Nrf2 pathway activation. AREc32 ARE-luciferase reporter (MCF7-derived line), luminescence, 24 h. Potency, µM (doses to about 46.1 µM), usual class: activators. actives 0.31% (n = 410,000). AID 624171; further: nearly all actives have a fitted effect of over 65% in size
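Steps: seed AREc32_Fluc cells (1000/well, 5% FBS OPTI-MEM); incubate overnight at 37 deg C; add 23 nL compound; incubate 24 hr; add Steady-Glo; hold 30 min RT; read luminescence.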
Nrf2 block = Nrf2 pathway inhibition; A549 ARE-Fluc reporter, luciferase luminescence, 18-24 h; Potency, µM (series often up to 46 µM), usual class: inhibitors; actives 2.1% (n = 360,000); further: nearly all actives have a fitted effect of over 60% in size
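Two sequential reads on A549 ARE_Fluc cells exposed to compound for 18-24 h: a CellTiter-Fluor fluorescence read for viability, then a luciferase luminescence read for Nrf2/ARE activity.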
A number is an active result; – = inactive; ? = inconclusive; · = not tested or not shown; [ ] = another dose, or the depositor's remark. Compounds with a hit are over-represented: about 2.9% of the library has one in this group of screens. The call rests on the fitted dose curve; in most records, active means well fitted curve in the direction sought with a large enough effect; inconclusive means small, poorly fitted or top-dose-only effect, or another doubt; inactive means no such curve, though single readings can be large; an effect the other way counts as inactive or inconclusive.

SMILES	ATXN2 expr inh	S2 tox	A549 tox	Nrf2 ARE act	Nrf2 block
CCCCn1nc(NC(=O)c2cccs2)c2cc3ccccc3nc21	–	·	–	–	11.6µM
Cc1cccc(CNC(=O)c2cnn(-c3ncc4c(n3)-c3ccccc3CC4)c2C2CC2)n1	·	–	·	·	·
COc1ccc(N2CCN(C(=O)CCCNC(=O)Cn3cnc4sc(C)c(C)c4c3=O)CC2)cc1	–	–	–	–	–
CCCCCCN(C(=O)CCl)c1ccccc1	·	?	–	?	–
COC(=O)c1sccc1S(=O)(=O)N1CCN(c2ccccc2OC)CC1	–	–	–	–	–
CC(=O)Nc1nc2ccccc2n1Cc1ccccc1	–	–	–	–	–
Cn1cnc(S(=O)(=O)N2CCCC(C(=O)Nc3cccc(C#N)c3)C2)c1 (configuration not stated)	·	·	–	–	·
Clc1ccc(-c2nnn3c2nc(NC2CCCCC2)c2ccccc23)cc1	–	–	–	–	–
CCn1cc(C(=O)N2CCN(c3cc(Cl)ccc3C)CC2)c(=O)c2cc(S(=O)(=O)N3CCOCC3)ccc21	–	–	–	–	21µM
C=CCC[C@H](Cc1ccc(F)cc1)C(=O)OC[C@H](Cc1c[nH]c2ccccc12)NC(=O)[C@H](CC=C)CC(=O)N(CCO)Cc1ccccc1	?	32µM	?	–	?
Cc1nn(C)c(Cl)c1S(=O)(=O)N1CCC(CO)(CCc2ccccc2)CC1	–	–	–	–	21µM
Cc1ccc(C(=O)N(C)CC(=O)Nc2ccc(Cl)c(C(F)(F)F)c2)cc1S(=O)(=O)N1CCCCC1	?	–	?	–	5.8µM
c1ccc(CN(Cc2ccccc2)Cc2nnc(-c3cc4ccccc4[nH]3)o2)cc1	·	·	–	·	–
Cc1cc(C)c(CN2CCC3(CCC(CNC(=O)c4ccn(C)n4)O3)CC2)cc1C (configuration not stated)	·	–	·	·	·
COc1ccc(CNCCC(c2ccc(OC(C)C)cc2)c2ccccc2OC)cc1 (configuration not stated)	25µM	?	–	–	–
N#Cc1cccc(NC(=O)CSc2ccccc2)c1	–	–	–	–	–
CCC(=O)NC(c1cccs1)c1cc(Cl)c2ccccc2c1O (configuration not stated)	–	–	–	–	–
CS[C@H]1SC[C@@H]2C(=O)N(C)[C@H](C(C)C)C(=O)OC[C@H](NC(=O)c3cnc4ccccc4n3)C(=O)N[C@H](C)C(=O)N(C)[C@@H]1C(=O)N(C)[C@H](C(C)C)C(=O)OC[C@H](NC(=O)c1cnc3ccccc3n1)C(=O)N[C@H](C)C(=O)N2C	0.011µM	·	·	·	·
CC(=O)Nc1ccc(S(=O)(=O)N2CCCN(S(=O)(=O)c3ccc4c(c3)OCCO4)CC2)cc1	·	·	–	·	?
O=C(NCc1ccccc1)C1(C(F)(F)F)C/C(=C\Cc2ccccc2)CCCO1 (configuration not stated)	·	·	–	·	–
O=C(CSc1nnc(CCc2ccccc2)n1-c1ccc(Cl)cc1)c1ccccc1	–	–	?	–	23.1µM
CCN(C(=O)c1cc(S(=O)(=O)N2CCCC2)cn1C)c1ccc(OC)cc1	·	·	–	–	–
CCN(C1CCCCC1)S(=O)(=O)c1ccc(S(=O)(=O)NCc2ccncc2)cc1	–	–	–	–	8.2µM
CCOc1cc(NC(=O)CCl)c(OCC)cc1NC(=O)CCl	–	?	–	7.1µM	?
COc1ccc(Cn2c(SCc3ccc(C(=O)NC4CCCC4)cc3)nc3ccncc32)cc1	?	?	–	–	16µM
SMILES	ATXN2 expr inh	S2 tox	A549 tox	Nrf2 ARE act	Nrf2 block
CCS(=O)(=O)N1CC(=O)N(c2cc(Cl)ccc2C)C(C)(C(=O)NC2CCCCCC2)C1 (configuration not stated)	·	·	–	–	–
CC(C)(C)OC(=O)Nc1ncnc2c1C(c1ccccc1)c1c(ccc3ccccc13)O2 (configuration not stated)	·	·	–	·	–
CCN(CC)CCNC(=O)c1ccc2nc(-c3ccccc3)c(-c3ccc(CN4CCC(n5c(=O)[nH]c6ccccc65)CC4)cc3)nc2c1	27µM	·	·	·	·
O=C(NC1CCCC1)c1c[nH]c2ccc(S(=O)(=O)Nc3cccc(C(F)(F)F)c3)cc2c1=O	–	–	–	–	?
CCN1CCN(Cc2ccc(NC(=O)c3cc(NC(=O)c4cc(-c5ccc(OC)cc5)n[nH]4)cc(OC)c3)cc2C(F)(F)F)CC1	14.1µM	17.8µM	–	–	–
Cn1c(CCNC(=O)c2ccc(F)cc2)nc2ccccc21	–	–	–	–	–
O=C(NNC(=O)c1ccccc1Cl)c1ccccc1Cl	–	?	–	–	–
Cc1cccc(Oc2cc(NC(=O)c3ccccc3)cc([N+](=O)[O-])c2)c1	?	?	?	–	13µM
CC1CN(CC(=O)NCC2(N3CCOCC3)CCCC2)Cc2cc(Cl)ccc2O1 (configuration not stated)	·	–	·	·	·
COc1ccc(CCNC(=S)NC(=O)c2ccc(Br)cc2)cc1OC	?	–	–	–	15µM
COc1ccc(CCNc2nc(C)nc3c2oc2ccccc23)cc1OC	?	–	?	–	18µM
CCOC(=O)Cc1csc(NC(=O)/C=C\c2ccccc2Cl)n1	–	?	–	?	26µM
OC(c1ccccc1)(c1ccccc1)C1CCN(C(=S)NCCc2ccccc2)CC1	–	–	?	–	23µM
CC(C)C[C@H]1CNC(=S)N1C[C@H]1CCCN1C[C@H](CC(C)C)N1C[C@H](Cc2ccc(O)cc2)N(CC2CCCCCC2)C1=S	?	22µM	·	–	·
Cc1ccc(-c2nc(C(=O)NCC3CCCO3)cc3c2[nH]c2ccccc23)cc1 (configuration not stated)	?	?	–	–	?
CCOc1ccccc1NC(=O)CCC(=O)Nc1ccccc1OCC	–	–	–	–	–
CC1=CC(=O)C=C/C1=C(/c1ccc(O)cc1C)c1ccccc1S(=O)(=O)O	·	·	–	–	–
O=[N+]([O-])/C(C(Cl)=C(Cl)Cl)=C(\Sc1ccccc1)N1CCCCC1	·	?	–	11.2µM	?
Cc1ccc(NC(=O)C2(c3ccc4c(c3)OC(F)(F)O4)CC2)nc1-c1cccc(C(=O)O)c1	0.086µM	·	·	·	·
C[C@H](CO)N1C[C@H](C)[C@@H](CN(C)CC2CCCCC2)Oc2c(NC(=O)CCC(F)(F)F)cccc2C1=O	–	–	–	–	18.4µM
O=C(NCCN1CCOCC1)C1(C(F)(F)F)C/C(=C/CCO)CCCO1 (configuration not stated)	·	·	–	·	–
CCOc1ccccc1C1NC(=O)NC(C)=C1C(=O)OC1CCCCC1 (configuration not stated)	–	–	–	–	20.6µM
CC[C@]12c3[nH]c4ccc(OC)cc4c3CCN1C(=O)C(CC(=O)NCC13CC4CC(CC(C4)C1)C3)C[C@@H]2C(=O)N1CCN(C(=O)c2ccco2)CC1 (some centres not stated)	?	?	–	–	?
COc1ccccc1NS(=O)(=O)c1cc(NC(=O)Cc2n[nH]c(=O)c3ccccc23)ccc1Cl	–	–	–	–	20.6µM
